# Compound activity: PubChem BioAssay, several laboratories
# SARS 3CLpro inh-1 – SARS-CoV 3CLpro protease inhibition. P0C6X7. recombinant SARS-CoV 3CLpro, quenched FRET peptide cleavage. inhibition, % at 6 µM. 290,000 compounds, 0.14% hits; in the data active means inhibition above about 12%
# PfHsp40 rescue – compounds rescuing yeast from Plasmodium falciparum HSP40 toxicity; S. cerevisiae expressing PfHsp40, growth rescue, ATP luminescence; growth rescue, % at 12.5 µM; 340,000 compounds, 0.68% hits; AID 504582; in the data active means growth rescue above about 28%, passing the limit was not always enough;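 further: yeast W303a lacking pdr1 and pdr3 grown in galactose medium; growth measured after three days at 30 °C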
# RN4220 kill – kills Staphylococcus aureus RN4220 | inhibition, % (concentration not given with the values) | 330,000 compounds, 0.33% hits | AID 1259311 | S. aureus RN4220 growth, OD600, 16 h; in the data active means inhibition above about 85%;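 further: plate controls were untreated cells for no effect and reference antibiotic for full effect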
# BJeLR lethal – kills HRASV12-expressing BJeLR cells. 300,000 compounds, 0.17% hits. inhibition, % (test concentration not listed). BJeLR (HRASV12) viability, CellTiter-Glo ATP luminescence, 48 h; in the data active means inhibition above about 50%
# ugtP null kill – compounds lethal to S. aureus RN4220 ugtP deletion mutant; OD600 growth, 16 h; growth inhibition, % (no concentration beside the values); 330,000 compounds, 0.54% hits; in the data active means growth inhibition above about 68%;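 further: plate controls were untreated wells for no effect and antibiotic for full effect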
# SARS 3CLpro inh-2 – confirmation of SARS coronavirus 3C-like protease inhibitors; shares compounds with SARS 3CLpro inh-1; QFRET protease activity assay, 3CLpro; inhibition, % at 6 µM; 380 compounds, 36% hits; AID 1879; in the data active means inhibition above about 13%
# Numbers without * were called inactive; / = no result shown. Hits are enriched below; roughly 1.3% of the tested compounds scored in any of these assays.
SMILES,SARS 3CLpro inh-1,PfHsp40 rescue,RN4220 kill,BJeLR lethal,ugtP null kill,SARS 3CLpro inh-2
O=C(O)c1ccc2c(=O)n(-c3ccccc3F)c(=S)[nH]c2c1,0,0,8,2,4,/
CC(=O)Nc1ccc(N(C(=O)Cn2nnc3ccccc32)C(C(=O)NC2CCCC2)c2ccc(O)c(O)c2)cc1 (stereo unspecified),20*,/,7,4,9,25*
NNC(=O)CN1C(CN2CCOCC2)=Nc2ccc(Br)cc2C1c1ccccc1 (stereo unspecified),21*,-3,6,6,-1,-1
CC(C)CS(=O)(=O)C1=NSC2=NC(=O)/C(=C\c3ccc(OC(=O)c4ccco4)cc3)C(=N)N21,13*,0,5,-3,-1,-1
Cc1cccc(NS(=O)(=O)c2nnc(NC(=O)c3ccc(Cl)cc3)s2)c1,13*,-1,31,2,23,8
O=C(NN=Cc1cc(Cl)ccc1O)c1ccc(Br)cc1,/,/,74,/,90*,/
Cc1ccc(C2=NN(C(=O)CCl)C(c3ccco3)C2)o1 (stereo unspecified),47*,-1,0,87*,-3,61*
COc1cc2c(cc1OC)C(c1cc(Br)ccc1F)N(C(=O)CCl)CC2 (stereo unspecified),22*,0,/,58*,/,34*
Cc1cccc(NS(=O)(=O)c2nnc(NC(=O)c3cccc(C)c3)s2)c1,12*,0,2,-1,7,6
CCOC(=O)C1CCN(C(=S)NC2CCCC2)CC1,6,1,1,-4,2,/
CCOc1ccc(N2C(=O)Nc3ccccc3C2(O)C(=O)NCc2ccc(OC)cc2)cc1 (stereo unspecified),4,1,6,-2,4,/
CCCNC(=O)c1ccc2c(=O)c(O)c(-c3ccc(F)cc3)[nH]c2c1,/,199*,11,-13,8,/
Cc1ccc(C)c(Oc2cc(F)nc(N)n2)c1,3,-1,6,2,16,/
CCOC(=O)C(C)c1ccc2cc(OC)ccc2c1 (stereo unspecified),-6,1,0,7,8,/
CC(C)CN(C(=O)CN1C(=O)C2CCCCC2C1=O)c1c(N)n(Cc2ccccc2)c(=O)[nH]c1=O (stereo unspecified),-3,1,0,-3,4,/
CN1CCN(c2ccc(NC(=S)NC(=O)/C=C/c3ccco3)cc2)CC1,-1,-1,0,-4,89*,/
NC(=S)N=Nc1ccc(O)cc1,/,2,/,/,/,/
O=C(CCl)N(CCc1ccccc1)CCc1ccccc1,16*,0,/,12,/,24*
COC(=O)[C@]1(Cc2ccccc2)N[C@H](CN(C)C(=O)c2ccccc2)[C@@H]2C(=O)N(Cc3ccccc3)C(=O)[C@@H]21,/,1,/,/,/,/
O=c1[nH]c2cc3c(cc2cc1C(c1nnnn1Cc1ccccc1)N1CCCc2ccccc21)OCO3 (stereo unspecified),-5,/,6,-11,-2,/
CCOc1ccc(Cc2c(Cl)nc(SC)nc2OC)cc1,4,-2,-3,-1,83,/
COCCN(C(=O)CSc1nnc2cc(C)c3ccccc3n12)c1c(N)n(Cc2ccccc2)c(=O)[nH]c1=O,-5,0,1,-4,8,/
COc1ccc(CC(=O)NC(C)c2nnc(SCCOc3ccc(OC)cc3)n2C)cc1 (stereo unspecified),18*,-1,1,-5,5,-4
COc1cc(C(=O)Oc2cccnc2)cc(OC)c1OC,6,2,1,4,4,/
O=C(CN1C(=O)c2ccccc2C1=O)N1CCN(S(=O)(=O)c2ccccc2)CC1,-4,0,3,7,5,/
SMILES,SARS 3CLpro inh-1,PfHsp40 rescue,RN4220 kill,BJeLR lethal,ugtP null kill,SARS 3CLpro inh-2
C/C(Cn1nnc([N+](=O)[O-])n1)=N\NC(=O)c1ccc(Cl)c(Cl)c1,14*,0,/,-2,/,0
Cc1ccc(S(=O)(=O)NC(C(=O)Oc2ccc3c(C(F)(F)F)cc(=O)oc3c2)c2ccccc2)cc1 (stereo unspecified),2,-1,/,11,/,/
Cc1ccc(C(=O)O)cc1NC(=S)NC(=O)c1ccc(COc2ccccc2)cc1,16*,0,21,-7,-6,13*
NCCCNc1nc(N)c([N+](=O)[O-])c(NC2CCCCC2)n1,4,4,/,5,/,/
CCOC(=O)C1CCN(C(=O)c2ccc3c(c2)NC(=O)/C(=C\c2cccc(C)c2)S3)CC1,13*,1,-3,-1,-15,1
CCS(=O)(=O)c1ccc(O)c(NC(=O)COc2ccccc2)c1,-1,0,0,-8,2,/
O=C(O)c1ccccc1NS(=O)(=O)c1ccc(N/N=C/c2ccc(O)c(O)c2)c([N+](=O)[O-])c1,/,7,/,/,/,/
